Source: PubChem BioAssay
Sampled rows, rich in hits. Any-hit rate of the full collection: about 2.2%.
PGC1a acetyl inh: lowers PGC1a acetylation signal in U2OS cells; AlphaScreen anti-acetyl-lysine; with virally co-expressed GCN5 acetyltransferase; inhibition, % at 15.6 µM; hit rate 0.17% among 350,000; AID 651687;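 active means every replicate shows inhibition of at least 40%; inconclusive means mean inhibition at least 40% but some replicate below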;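 further: 0% = neutral control wells and 100% = positive control wells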
LGR2 inh: blocks bursicon-induced cAMP signaling via Drosophila LGR2. HEK293 LGR2, CRE-luciferase, bursicon-stimulated, 4 h. inhibition, % at 9.99 µM. hit rate 0.35% among 380,000. AID 720647;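 active means drop in luminescence signal, shown as inhibition above about 50% in the replicate tests, limit read from the data, passing the limit was not always enough; inconclusive means probably only some replicates passing the limit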;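 further: agonist challenge used bursicon conditioned medium at about half maximal strength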
TRPM1 prom inh: inhibitors of MITF-driven TRPM1 promoter in melanoma cells; SK-MEL-5 TRPM1 promoter luciferase, 24 h; inhibition, % at 12.5 µM; hit rate 0.83% among 330,000;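 active means mean inhibition across replicates of 60% or more, whatever share of single replicates reaches that level; inconclusive means some that reach 60%, reason not given; inactive means mean inhibition across replicates below 60%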
EBV LMP1 NFkB: reduces LMP1-driven NF-kappaB luciferase signal; LMP1-induced NF-kappaB luciferase reporter cells, luminescence; hit rate 0.69% among 350,000; AID 504558; inhibition, % at 12.5 µM; in the data active means inhibition above about 41%; inconclusive means no clear call, values can overlap the other calls;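 further: 0% = neutral control wells and 100% = reference inhibitor control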
PAX8 inh HTS: inhibitors of PAX8 transcriptional activity in RMG-I cells; RMG-I TPO-luciferase reporter, SteadyGlo, 24 h; inhibition, % at 12.6 µM; hit rate 1.2% among 360,000; AID 652154;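 active means mean replicate inhibition at least 60% with every replicate also reaching 60%; inconclusive means only one of the two criteria is met; inactive means mean below 60% and not all replicates reaching 60%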;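 further: luciferase light reporting Pax8 driven TPO promoter activity; plate controls were median of neutral control wells for no effect and mitoxantrone controls for full effect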
EWS-Fli block: blocks EWS/Fli oncoprotein-driven transcription | A673 NR0B1-luciferase reporter, viability-normalised | inhibition, % at 12.6 µM | hit rate 0.67% among 350,000 | AID 651661;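 active means mean inhibition of at least 50% after viability correction, with every replicate also passing that limit; inconclusive means mean reaches 50% but only one of two replicates passes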;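 further: firefly luciferase signal divided by Alamar Blue viability fluorescence both relative to DMSO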
Starred values were filed as active, the others as inactive; ? = inconclusive; . = no result given; ! = not confirmed by another sample.

SMILES | PGC1a acetyl inh | LGR2 inh | TRPM1 prom inh | EBV LMP1 NFkB | PAX8 inh HTS | EWS-Fli block
Cc1ccc(C)c(N2CCN(C(=S)Nc3ccc4nc(N5CCN(C)CC5)cc(C)c4c3)CC2)c1 | -11 | 12 | 85* | 3 | 36 | 30
Clc1ccc(-c2cc(-c3ccccc3)on2)cc1 | 5 | -51 | -86 | -56 | -240 | -107
C[C@H](CO)N1C[C@H](C)[C@@H](CN(C)Cc2ccc(C(F)(F)F)cc2)Oc2ccc(NC(=O)Cc3ccccc3)cc2C1=O | 11 | 12 | . | . | 12 | 4
CN(C)C(=O)c1cccc(-c2ccc([C@@H]3[C@H](CO)N4CCCCN(C(=O)C5CCC5)C[C@@H]34)cc2)c1 | 5 | 1 | . | . | 5 | 3
C[C@H](CO)N1C[C@H](C)[C@H](CN(C)C(=O)NC2CCCCC2)Oc2cc(C#Cc3ccc(F)cc3)ccc2S1(=O)=O | ? | 28 | . | . | 91* | 6
COCc1cn(CC[C@H]2CC[C@@H](NC(=O)Nc3ccc4c(c3)OCO4)[C@@H](CO)O2)nn1 | -8 | -2 | . | . | -22 | 2
NNC(=O)c1cc2ccccc2cc1O | . | 34 | 76* | 51* | 3 | .
CCOc1ccccc1N1CCN(C(=O)c2cc3ccccc3cc2OC)CC1 | -11 | 6 | 44 | -1 | 42 | 59*
C[C@H]1CN([C@@H](C)CO)C(=O)Cc2cc(N(C)C)ccc2O[C@@H]1CN(C)Cc1ccc(Cl)c(Cl)c1 | 0 | -4 | . | . | 28 | 2
O=C(C[C@@H]1CC[C@@H]2[C@H](COC[C@H](O)CN2S(=O)(=O)c2cccc(Cl)c2)O1)Nc1ccc(-c2ccccc2)cc1 | -8 | -3 | . | . | 94* | -2
O=C(C[C@@H]1CC[C@@H](NC(=O)C2CCC2)[C@@H](CO)O1)Nc1nccs1 | -5 | 15 | . | . | 3 | 1
O=C(/C=C/c1ccc(Cl)cc1)c1ccc([N+](=O)[O-])o1 | -33 | 2 | 98* | 2 | 15 | 25
COCC(=O)Nc1ccc2c(c1)[C@@H]1C[C@H](CC(=O)NC3CCCCC3)O[C@H](CO)[C@@H]1O2 | 0 | 0 | . | . | -10 | -4
COc1cccc(S(=O)(=O)Nc2ccc3c(c2)[C@@H]2C[C@@H](CC(=O)NCc4ccccc4F)O[C@@H](CO)[C@@H]2O3)c1 | -13 | . | . | . | 68* | -13
CCCNC(=O)Nc1ccc2c(c1)C(=O)N(C)C[C@@H](OC)[C@H](C)CN(Cc1ccccn1)[C@@H](C)CO2 | -14 | -13 | . | . | 2 | 0
CO[C@H]1CN(C)C(=O)c2ccc(NC(=O)C3CC3)cc2OC[C@H](C)N(Cc2cccc(F)c2)C[C@H]1C | -2 | -1 | . | . | 10 | -1
Cc1noc(C)c1S(=O)(=O)Nc1ccc2c(c1)C(=O)N([C@H](C)CO)C[C@H](C)[C@@H](CN(C)S(=O)(=O)c1ccc(Cl)cc1)OCCCC[C@H](C)O2 | . | -5 | . | . | 54 | -2
C[C@H](CO)N1C[C@H](C)[C@@H](CN(C)C(=O)Nc2cccc3ccccc23)OCCCC[C@H](C)Oc2ccc(NC(=O)NC3CCCCC3)cc2C1=O | 3 | 24 | . | . | 3 | 16
COCC(=O)N[C@@H]1C=C[C@@H](CC(=O)N2CCCCC2)O[C@H]1CO | 4 | . | . | . | -9 | -2
CCc1nnc(NC(=O)c2ccc(S(=O)(=O)N3CCOCC3)cc2)s1 | . | 27 | 11 | 78* | -12 | 16
Cc1noc(C)c1S(=O)(=O)N(C)C[C@@H]1Oc2ccc(NC(=O)CCCN(C)C)cc2C(=O)N([C@@H](C)CO)C[C@@H]1C | -4 | -8 | . | . | . | -11
C[C@H]1CCCCO[C@H](CN(C)C(=O)Nc2ccc(C(F)(F)F)cc2)[C@@H](C)CN([C@@H](C)CO)C(=O)c2cc(NS(=O)(=O)c3ccccc3)ccc2O1 | 13 | 8 | . | . | 79* | 20
Cc1cc(S(=O)(=O)c2ccc([N+](=O)[O-])cn2)ccc1Br | -135 | ? | 90* | 74* | 86* | 36
O=C(NC1CCCCCCC1O)c1ccccc1 (centres undefined) | 57* | 10 | -5 | 5 | -12 | -8
COc1ccc(NC(=O)Nc2ccc3c(c2)CC(=O)N([C@H](C)CO)C[C@H](C)[C@@H](CN(C)Cc2ccc(-c4ccccc4)cc2)O3)cc1 | -5 | -6 | . | . | 68* | 15
SMILES | PGC1a acetyl inh | LGR2 inh | TRPM1 prom inh | EBV LMP1 NFkB | PAX8 inh HTS | EWS-Fli block
CCC(=O)N(C)C[C@@H]1Oc2cc(C#Cc3ccccc3)ccc2S(=O)(=O)N([C@@H](C)CO)C[C@H]1C | -2 | 5 | . | . | 23 | 2
O=C1c2ccc(-c3nc4ccccc4o3)cc2C(=O)N1Cc1ccccc1 | 11 | . | 10 | -26 | 64* | .
NC(=S)NNc1ccnc2cc(Cl)ccc12 | . | -11 | 6 | 11 | 19 | 15
O=C1C(Nc2ccccc2)=C(N2CCCCC2)C(=O)c2ccccc21 | -8 | . | 75* | 5 | . | .
CCCC(=O)Nc1ccc2c(c1)C(=O)N(C)C[C@H](OC)[C@@H](C)CN(C(=O)c1ccccc1F)[C@H](C)CO2 | -4 | -4 | . | . | . | 6
CC=Cc1ccc2n(c1=O)C[C@H]1[C@H](CO)[C@@H](C(=O)N[C@H](C)c3ccccc3)[C@@H]2N1CC1CC1 (mixture of isomers) | . | 3 | . | . | 7 | -1
COc1ccccc1N1CCN(C(=O)c2[nH]c(C(F)(F)F)nc2-c2ccccc2)CC1 | 6 | 8 | . | . | 37 | 72*
Cc1cccc(Nc2nc(NCc3ccco3)c3ccccc3n2)c1 | . | . | 7 | ? | . | 9
CC(=O)C1=C(c2ccc(Br)cc2)C(=O)c2ccccc2C1=O | . | 99* | 84* | 92* | 99* | .
C[C@@H]1CCCCO[C@H](CN(C)S(=O)(=O)c2ccc(F)cc2)[C@@H](C)CN([C@H](C)CO)C(=O)c2cc(NC(=O)Nc3ccc(C(F)(F)F)cc3)ccc2O1 | 2 | 3 | . | 3 | 74*! | 7
CC1=NOC(=O)/C1=C\c1ccc(-c2ccccc2Br)o1 | . | . | 89* | 5 | ? | ?
C[C@@H]1CN([C@@H](C)CO)C(=O)c2cccc(NC(=O)Nc3ccc(C(F)(F)F)cc3)c2O[C@@H]1CN(C)S(=O)(=O)c1ccccc1 | 17 | 3 | . | . | 10 | -20
CC(=O)Nc1nc(C)c(-c2csc(Nc3cccc(C(C)=O)c3)n2)s1 | -10 | -2 | 65* | 27 | 13 | -2
COc1cccc(CN(C)C[C@@H]2OCc3cnnn3CCCC(=O)N([C@@H](C)CO)C[C@@H]2C)c1 | 3 | -9 | . | . | . | -4
COc1ccc(CN2CCn3ncc(C(=O)Nc4ccccc4)c3C2=O)cc1 | 129* | -40 | -1 | -7 | . | .
CCCNC(=O)N1C[C@H]2[C@@H](c3ccccc31)[C@@H](CO)N2Cc1ccc2c(c1)OCO2 | -12 | -11 | . | . | 0 | 4
COC(=O)c1sccc1N/N=C/c1cccc(OC)c1O | -3 | 77* | 15 | 11 | 7 | 32
CCC(=O)Nc1ccc2c(c1)OC[C@H](C)N(C(=O)CN(C)C)C[C@H](C)[C@@H](OC)CN(C)C2=O | 3 | -10 | . | . | 3 | -1
